Compounds with a hit are over-represented: about 3.2% of the library has one in this group of screens.
MsrA inhibitor – inhibits bovine methionine sulfoxide reductase A; purified bovine MsrA, absorbance read-out; inhibition, % at 15.5 µM; actives 0.75% (n = 360,000); AID 651718; in the data active means inhibition above about 4.5%
NadD inh – NadD (S. aureus) enzyme inhibition; purified NadD enzyme, colorimetric absorbance read-out; inhibition, % at 20 µM; actives 0.78% (n = 360,000); in the data active means inhibition above about 26%
DAGLB inhibitor – diacylglycerol lipase beta (human) inhibition | Q8NCG7 | HEK293T DAGLB membrane lysate, EnzChek fluorogenic substrate | inhibition, % at 5.17 µM | actives 0.059% (n = 340,000); in the data active means inhibition above about 34%
Target sequence (Q8NCG7 whole entry, looked up): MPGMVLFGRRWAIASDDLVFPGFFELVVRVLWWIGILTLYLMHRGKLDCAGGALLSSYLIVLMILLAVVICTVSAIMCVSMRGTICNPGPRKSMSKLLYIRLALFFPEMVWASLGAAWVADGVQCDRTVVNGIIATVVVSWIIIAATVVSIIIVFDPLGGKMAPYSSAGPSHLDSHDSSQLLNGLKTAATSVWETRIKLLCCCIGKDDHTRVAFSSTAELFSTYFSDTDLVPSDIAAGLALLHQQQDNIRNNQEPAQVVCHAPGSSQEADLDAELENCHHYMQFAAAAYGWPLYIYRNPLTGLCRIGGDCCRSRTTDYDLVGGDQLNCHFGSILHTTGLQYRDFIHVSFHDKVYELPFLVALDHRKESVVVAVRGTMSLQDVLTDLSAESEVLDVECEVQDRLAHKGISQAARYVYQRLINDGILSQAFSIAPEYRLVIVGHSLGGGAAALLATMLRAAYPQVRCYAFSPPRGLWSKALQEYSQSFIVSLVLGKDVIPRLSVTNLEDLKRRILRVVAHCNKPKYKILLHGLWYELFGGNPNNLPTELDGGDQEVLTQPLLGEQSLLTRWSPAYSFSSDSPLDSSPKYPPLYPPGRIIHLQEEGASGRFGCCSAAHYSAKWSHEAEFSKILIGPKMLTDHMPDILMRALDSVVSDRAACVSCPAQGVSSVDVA
rCAG RNA binder – binds r(CAG) RNA repeats. actives 1.3% (n = 370,000). r(CAG) RNA repeat, TO-PRO-1 dye displacement fluorescence. inhibition, % at 3 µM;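 active means inhibition above the plate cutoff, the mean of all test compounds on that plate plus 3 SD, cut at about 35% in these data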;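 further: higher means more dye released from RNA so lower well fluorescence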
DSG3 Ab inh – blocks pemphigus antibody binding to human desmoglein-3. P32926. DSG3-coupled beads, scFv-anti-DSG3-GFP binding, flow cytometry; hits give low values. binding (percent of control), % at 10 µM. actives 0.48% (n = 310,000);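 active means binding more than 3 SD below its plate's average and above zero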;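 further: hits lower antibody fragment binding to DSG3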
MsrA act – activators of bovine methionine sulfoxide reductase A | activation, % at 10.6 µM | purified bovine MsrA, absorbance read-out | actives 0.3% (n = 360,000); in the data active means activation above about 7.5%
rCAG bind conf – r(CAG) RNA repeat binding, confirmation. shares compounds with rCAG RNA binder. inhibition, % at 3 µM. actives 70% (n = 4,300). TO-PRO-1 dye displacement fluorescence. AID 652065;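 active means inhibition above a per-plate cutoff, the mean inhibition of sample wells plus 3 SD, cut at about 35% in these data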;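 further: loss of TO-PRO-1 fluorescence as compound displaces dye from 1x1 AA loop RNA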
DNA CAG counter – counter-screen for rCAG RNA binders: DNA CAG dye complex inhibitors; shares compounds with rCAG RNA binder; d(CAG) DNA oligo TO-PRO-1 dye displacement, fluorescence; inhibition, % at 3 µM; actives 94% (n = 4,300); AID 652068;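 active means inhibition above its plate's cutoff, the mean test-well inhibition plus 3 SD, cut at about 4.8% in these data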;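 further: hits displace the dye from DNA and so lower well fluorescence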
Numbers stand for hits; - = inactive; . = no result given; ! = not confirmed by another sample.

SMILES	MsrA inhibitor	NadD inh	DAGLB inhibitor	rCAG RNA binder	DSG3 Ab inh	MsrA act	rCAG bind conf	DNA CAG counter
C[C@@H]1ON(C)[C@H]2C[C@H]3c4[nH]c5c(-c6ccc7c(c6)OCO7)cccc5c4CCN3C[C@@H]12	.	.	.	-	.	.	.	.
CCN(c1ccccc1)S(=O)(=O)c1cc(NC(=O)CSc2n[nH]c(=O)[nH]c2=O)ccc1Cl	-	-	-	48	-	-	-	15
Cc1ccc(NC(=O)C2(C)CCN2C(=O)Cc2cc(F)ccc2F)cc1 (stereo unspecified)	-	-	.	-	.	-	.	.
COc1ccc(-c2cc(NC(=O)Cc3c[nH]c4ccccc34)ccc2Nc2cccnc2)c(OC)c1	-	.	.	-	.	.	.	.
O=S(=O)(Nc1cc(Cl)ccc1-n1cncn1)c1cc(Br)ccc1Br	-	-	-	57.5	.	-	56.0	20.9
O=C(O)c1cnn(-c2nc(-c3ccc(Cl)c(Cl)c3)cs2)c1C(F)(F)F	-	-	-	64.1	-	-	44.4	9.5
CC(C)NC(=O)N1Cc2cc(C(=O)NC3CCCCC3)nc(-c3cccc(-c4cccnc4)c3)c2[C@@H]1CCO	-	-	.	-	.	-	.	.
COc1cc(/C=C2\C(=N)N3N=C(S(C)(=O)=O)SC3=NC2=O)cc(OC)c1OCCOc1cccc(C)c1	-	32	-	51	-	-	89	69
NN1C(=O)/C(=C2/Sc3ccccc3N2CCCS(=O)(=O)O)SC1=S	-	-	-	-	-	-	.	.
COC(=O)Cn1c(=O)c2c(n(Cc3ccccc3)c1=O)N/C(=C/c1ccc(Br)cc1)C2=O	-	-	-	62	-	-	75	40
Cc1nn(-c2ccccc2)c2sc(C(=O)NC3CCCC3)cc12	.	.	.	-	.	.	.	.
CSc1nc2nccc(-c3ccc(-c4ccccc4)cc3)n2n1	-	-	-	-	-	-	.	.
CCCCCCSc1nc(O)c(C2OC(=O)c3c2ccc(OC)c3OC)c(=O)n1CC (stereo unspecified)	-	-	-	38.6	-	-	35.9	8.3
O=C1/C(=C2\C(=O)N(Cc3ccc(F)cc3)c3ccccc32)SC(=S)N1CCS(=O)(=O)O	-	-	-	75	-	-	83	47
CCCC1=[N+](CC)CCn2c(C)ccc21	-	-	-	-	-	-	.	.
Cc1ccc(-c2nnc(SCC(=O)Nc3ccc(Oc4ccccc4)cc3)n2-c2ccc(Cl)cc2)cc1	.	.	.	-	.	.	.	.
CCCCCn1nnnc1C1c2ccccc2OCC(=O)N1Cc1ccco1 (stereo unspecified)	.	.	.	-	.	.	.	.
Cc1cc(C)cc(NS(=O)(=O)c2ccc(NC(=O)C3CCCCC3C(=O)O)cc2)c1 (stereo unspecified)	-	-	-	35.7	-	-	-	4.8
CCCNC(=O)c1cc(C2CCCCN2C(=O)c2cc(C(C)(C)C)nn2C)on1 (stereo unspecified)	-	-	.	-	.	-	.	.
CCCCCCCCN1C(=O)[C@@H](CC(=O)NCCc2ccccc2OC)C[C@@]2(C(=O)OC)C1=C[C@H](COCc1ccccc1)O[C@@H]2C	.	.	.	-	.	.	.	.
Cc1c(CC(=O)O)c(=O)oc2cc3c(cc12)CCC(C)(C)O3	-	-	-	-	-	-	.	.
C/C(=N\N=C(/N)SC1CC(=O)N(c2ccc(Cl)cc2)C1=O)c1cccs1 (stereo unspecified)	-	-	-	42.7	-	-	63.4	24.5
NC(=Nc1nc(-c2ccccn2)cc2ccccc12)c1ccccn1	-	-	-	-	-	-	.	.
CCOc1c(OC(C)=O)ccc(/C=C/c2ccc3cccc(OC(C)=O)c3n2)c1[N+](=O)[O-]	.	-	-	.	-	-	.	.
COc1ccccc1CNc1nc2cc(-c3ccccc3C)sc2c(=O)n1C	-	-	.	-	.	-	.	.
SMILES	MsrA inhibitor	NadD inh	DAGLB inhibitor	rCAG RNA binder	DSG3 Ab inh	MsrA act	rCAG bind conf	DNA CAG counter
O=C(NCC1COc2ccccc2O1)c1ccc(NC(=O)c2cccc(F)c2)cc1 (stereo unspecified)	.	.	.	-	.	.	.	.
CC(C)Sc1nc2ccccc2c(=O)[nH]1	-	-	-	-	-	-	.	.
CC1=NN(c2ccccc2C(=O)O)C(=O)C1N=Nc1ccccc1 (stereo unspecified)	-	-	-	44	-	-	40	10
Cc1ccc(-c2nc3cc(C)c(Br)c(C)n3c2Cc2ccccc2)cc1	-	-	.	-	.	-	.	.
Cc1ccc(NC(=S)NNC(=O)c2cnccn2)cc1	.	.	.	-	.	.	.	.
CCCCNC(=O)C[C@H]1C[C@@]2(C(=O)OC)C(=C[C@H](C3CCCC3)O[C@@H]2C)N(Cc2ccco2)C1=O	.	.	.	-	.	.	.	.
COc1ccc(-n2c(SCC(=O)Nc3ccc(S(=O)(=O)Nc4nccs4)cc3)nnc2-c2ccccc2)cc1	.	.	.	78.2	.	.	72.0	36.6
CO/N=C/c1ccc(Oc2ccc([N+](=O)[O-])cc2[N+](=O)[O-])c(OC)c1	-	-	-	-	-	-	.	.
O=C(CCCN1C(=O)/C(=C/c2ccco2)SC1=S)Nc1ccccc1C(=O)O	-	-	-	87.6	-	-	83.4	49.4
COc1ccc(C(=O)c2ccc(Cl)cc2)c2ccccc12	-	-	-	-	-	-	.	.
S=c1[nH]nc(-c2cc(-c3ccccc3)n[nH]2)n1/N=C/c1c(Cl)cccc1Cl	-	-	-	43	.	-	68	29
CCc1ccc(CC2S/C(=C(\C#N)C(C)=O)NC2=O)cc1 (stereo unspecified)	-	-	-	37.2	.	-	-	-
O=C(CSc1n[nH]c(=O)[nH]c1=O)Nc1ccc2c(c1)C(=O)c1ccccc1C2=O	-	54	-	40	-	-	43	17
O=C(Nc1ccc(OC(F)(F)F)cc1)Nc1c(-c2ccc(F)cc2)nc2ncccn12	.	.	.	-	.	.	.	.
O=C(O)c1cc(N/N=C/c2ccc(-c3ccc(F)cc3)o2)ccc1Cl	-	-	-	56	.	-	38	12
Cc1ccccc1-n1nc2c(c1NC(=O)c1ccco1)CS(=O)(=O)C2	-	-	-	-	-	-	.	.
COc1ccc(NS(=O)(=O)c2ccc3c(c2)[C@H]2C=CC[C@H]2[C@@H](c2ccc(C(=O)O)cc2)N3)cc1	-	30	-	96	-	-	92	67
Cc1cccc(Cc2cnc(N3C(=N)SC(C)C3=O)s2)c1 (stereo unspecified)	-	-	-	-	-	-	.	.
C[C@H]1CCCCO[C@@H](CN(C)CC2CC2)[C@@H](C)CN([C@@H](C)CO)C(=O)c2cc(NS(=O)(=O)c3ccccc3)ccc2O1	-	.	.	-	.	.	.	.
CCc1cccc(NC(=O)CSc2nnc(Cc3ccc(OC)cc3)c(=O)[nH]2)c1	-	-	-	45.8	-	-	42.1	9.3
